The source of these data is the supplement of paper PMC6555819.

Common to all, as to assay: PBM binding z-score (relative to random genomic background probes); higher = stronger binding; sequences stand for … in GC…GCGATTGACAGCGTAGAATGAAGG
The test system of assay [1] is PPARg:RXRa DBDmut IVT, anti-RXR (DBD mutation: RXRa K156A/R161A, NR concentration 270 nM, RXRa partner concentration 90 nM). In outline:
(§1)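 Binding z-scores take random background probes as their reference. They come from custom Agilent 4×180K protein-binding microarrays incubated 1 h with ligand-free nuclear receptor dimers, with antibodies against each partner (one per run) detecting binding. Scanned fluorescence was regression-normalized.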

The test system of assay [2] is PPARg:RXRa IVT, anti-PPARg (NR concentration 270 nM, RXRa partner concentration 90 nM). Summed up:
as §1

Assay [3] concerns PPARg DBDmut:RXRa IVT, anti-PPARg (DBD mutation: PPARg1 K132A/R137A, NR concentration 270 nM, RXRa partner concentration 90 nM). In outline:
as §1

Assay [4] has as its system PPARg DBDmut IVT, anti-PPARg (DBD mutation: PPARg1 K132A/R137A, NR concentration 270 nM). Summed up:
as §1

Assay [5] concerns PPARg homodimer (NR concentration 180 nM). Summed up: as §1
For assay [6], the system named is PXR:RXRa (NR concentration 270 nM, RXRa partner concentration 90 nM). In outline: as §1
Assay [7] concerns PXR homodimer (NR concentration 270 nM). Summed up: as §1
Assay [8] deals with RARa:RXR (NR concentration 270 nM, RXRa partner concentration 90 nM). In outline: as §1
Assay [9] concerns RARa homodimer (NR concentration 270 nM). In outline: as §1
Assay [10] has as its system RARb:RXRa (NR concentration 270 nM, RXRa partner concentration 90 nM). In outline:
as §1

TCTTGTAGAACAATAGAGGTTAAGAAAGTGCGCT: the PBM binding z-score in [1] is 1.83; in assay [2], 1.45; in assay [3], 0.641; in [4], 0.472; in [5], -0.0635; in [6] it was 3.16. Further, the PBM binding z-score in assay [7] was 0.538; in [8], 1.69; in assay [9], 0.27; in [10], 0.777.
On to GCAGACAGGAGAAACGCAGGTAACTCAGGGTGGC, for which the PBM binding z-score was -0.542 in [1]; -0.859 in [2]; -0.9 in [3]; -0.99 in assay [4]; -0.201 in assay [5]; -0.694 in assay [6]. Further, the PBM binding z-score in assay [7] was -0.412; in [8] it was -0.368; in assay [9], -1.26; in assay [10], -0.624.
Consider CCGACTGGGGCAAAGGTTAACATACTCAGTACGA, for which the PBM binding z-score is 4.64 in assay [1]; 6.54 in [2]; 0.226 in assay [3]; -0.237 in assay [4]; 1.61 in assay [5]; 3.12 in [6]. Besides, the PBM binding z-score in [7] is -0.0875; in assay [8], 4.64; in assay [9], 0.346; in [10] it was 2.77.
Turning to GGTCGGAGGACAAGGTCAGAGCTTTGTCCGTAGA, the PBM binding z-score in [1] is 0.195; in [2], 1.61; in assay [3], -0.429; in assay [4], -1.06; in assay [5] it was 1.09; in assay [6] it was 1.63. For the same sequence, the PBM binding z-score in assay [7] is 0.0611; in [8], 1.82; in [9], -0.267; in assay [10] it was 3.62.
For the sequence TCTATTAGTTGATTAGGGCTACCGAAACAGCGGA, the PBM binding z-score in assay [1] was 1.71; in assay [2], 0.487; in assay [3], 0.367; in assay [4] it was 0.888; in assay [5], 1.29; in assay [6], 0.181. The PBM binding z-score was 0.128 in assay [7], 0.22 in assay [8], 0.748 in [9] and 0.309 in [10].
In the case of CTCGAAGGGTCGGTTGAGGTGAGTATACGGATAA, the PBM binding z-score is -0.575 in assay [1]; 0.478 in assay [2]; -0.346 in assay [3]; 0.307 in assay [4]; 0.548 in assay [5]; 1.86 in assay [6]. Also, the PBM binding z-score in [7] was 0.399; in assay [8], 1.32; in [9], -0.148; in [10] it was 1.88.
Turning to ATACCAAGATGATCGTGAGGTCGTTGATACTAAC, the PBM binding z-score is 0.165 in assay [1]; 0.114 in assay [2]; 0.181 in assay [3]; 0.947 in [4]; 0.378 in assay [5]; 1.67 in assay [6]. Also, the PBM binding z-score came to 1.32 in assay [7], 1.35 in assay [8], 0.361 in assay [9] and 0.547 in assay [10].
Regarding AATACAGGGGCACTAGGCCAGAGTAGGTACGAAT, the PBM binding z-score was 2.1 in assay [1]; 3.75 in assay [2]; 0.831 in assay [3]; 0.38 in [4]; 0.784 in assay [5]; -0.286 in assay [6]. In addition, the PBM binding z-score in assay [7] is -0.158; in assay [8], -0.2; in [9], -0.664; in assay [10] it was 1.16.
As for CCTCGGAGGACACAAGGTCAGAGCTGTCCGCTTT, the PBM binding z-score is 0.831 in [1]; 0.883 in [2]; -1.16 in assay [3]; -1.74 in assay [4]; 1.72 in assay [5]; 2.35 in assay [6]. The PBM binding z-score in assay [7] stood at 0.133; in assay [8], 2.25; in assay [9], 0.096; in assay [10], 3.46.
Turning to ACAGACAGGTGATGAAGGTAACTCAAGCTATCAT, the PBM binding z-score in [1] was 0.0752; in assay [2], 0.481; in [3], -0.066; in [4] it was 0.468; in assay [5], 0.000193; in [6], -0.188. Moreover, the PBM binding z-score in assay [7] is 0.00644; in assay [8], -0.191; in assay [9], 0.18; in assay [10], 0.252.
As for ATATGGAGGTTACATCCGGGTCATTCAGGCTATG, the PBM binding z-score in [1] was determined as 2.72; in [2], 3.63; in [3], 1.46; in assay [4], 0.791; in assay [5], 2.15; in assay [6] it was 4.57. For the same sequence, the PBM binding z-score in [7] is 2.76; in assay [8], 4.94; in assay [9] it was 0.676; in [10], 2.88.
Take AGAATGTGGTTACCAAAGATCAGGGAAACGCTTG: the PBM binding z-score in [1] was 0.0362; in assay [2] it was 0.248; in assay [3] it was 0.393; in assay [4], 0.266; in assay [5], 0.264; in [6], -0.353. Besides, the PBM binding z-score is -0.342 in assay [7], -0.178 in assay [8], -0.0425 in assay [9] and -0.0731 in [10].
